Bioassay records deposited in PubChem BioAssay by National Center for Advancing Translational Sciences (NCATS).
Sampled rows, rich in hits. Any-hit rate of the full collection: about 2.8%.
Pol kappa inh-1 – blocks human DNA polymerase kappa activity. Q9UBT6. purified Pol kappa, fluorescent DNA synthesis assay, 10 min. Potency, µM (highest dose often 107 µM), for inactives: top-dose activity, negative = inhibition, hits mostly inhibitors. 400,000 tested, 0.53% active; further: potency means the concentration at half of the fitted maximal effect; on the % scale 0 is the no-effect control and ±100 the full control effect
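Kinetic fluorescence screen: compound preincubated 15 min RT with 10 nM enzyme; 50 nM substrate (final) initiates; reads at 0/10 min.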
WRN helicase inh – blocks human WRN helicase; WRN helicase unwinding, fluorescent forked duplex, kinetic; Potency, µM (titrated, usually from 114 µM), for the others: at the top dose activity change, negative = inhibition, hits mostly inhibitors; 360,000 tested, 0.46% active; Q14191; further: potency means the concentration at half of the fitted maximal effect; on the % scale 0 is the no-effect control and ±100 the full control effect; nearly all actives have a fitted effect of over 55% in size
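Kinetic fluorescence helicase assay: unwinding of a quenched forked DNA duplex (100 nM final) with 2 mM ATP final raises red fluorescence (525/598 nm). Compounds sat 15 min at room temperature with 20 nM WRN beforehand.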
Pol iota inh – inhibitors of human DNA polymerase iota. Q9UNA4. Pol iota fluorescent replication assay, 10 min. Potency, µM (doses to about 115 µM), for inactives: at the top dose activity, negative = inhibition, usual class: inhibitors. 390,000 tested, 1% active; further: potency means the concentration at half of the fitted maximal effect
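Fluorescent replication assay read twice, at 0 min and 10 min after adding 50 nM (final) substrate. Enzyme (10 nM) and compounds were first incubated 15 min at room temperature; enzyme-free buffer wells were negative controls.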
POLB inh – blocks human DNA polymerase beta activity. P06746. Pol beta primer extension/strand displacement, fluorescence kinetic. Potency, µM (top dose mostly 114 µM), without a hit: top-dose activity change, negative = inhibition, actives largely listed as inhibitors. 340,000 tested, 1.3% active; further: potency means the concentration at half of the fitted maximal effect; on the % scale 0 is the no-effect control and ±100 the full control effect
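Enzyme-only controls used 10 nM Pol beta; buffer lacking enzyme served as negative control. Compound preincubated 15 min, then 50 nM substrate added; 0 and 10 min reads at room temperature.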
PI5P4K alpha inh – PI5P4K alpha (human) kinase inhibition | PI5P4Kalpha enzyme, ADP-Glo luminescence, 60 min; stronger effect = lower value | 330,000 tested, 1.2% active | max response, %; active means max response of -50% or lower; inconclusive means between -30% and -50%; inactive means -30% or higher; further: value at the top dose of about 77 µM; on the % scale 0 is the no-effect control and ±100 the full control effect
Target sequence (P48426 whole entry, looked up): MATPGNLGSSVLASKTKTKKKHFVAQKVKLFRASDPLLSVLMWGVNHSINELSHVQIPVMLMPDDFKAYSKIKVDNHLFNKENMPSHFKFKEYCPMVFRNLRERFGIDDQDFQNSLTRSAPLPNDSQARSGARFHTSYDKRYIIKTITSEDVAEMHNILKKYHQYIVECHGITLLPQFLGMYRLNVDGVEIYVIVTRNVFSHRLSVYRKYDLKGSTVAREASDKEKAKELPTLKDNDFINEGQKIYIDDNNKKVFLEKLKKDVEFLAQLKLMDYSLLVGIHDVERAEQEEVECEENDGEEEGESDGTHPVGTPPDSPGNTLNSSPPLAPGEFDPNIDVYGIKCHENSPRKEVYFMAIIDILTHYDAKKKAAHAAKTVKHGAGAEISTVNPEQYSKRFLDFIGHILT
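Human PI5P4Kalpha with substrate in 0.038 M HEPES pH 7.4, 0.28 mM EGTA, 0.1% CHAPS, 5% DMSO; reaction started with 5 microM ATP (final), 60 min at room temperature. ADP formed read by ADP-Glo luminescence.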
Pol eta inh-1 – DNA polymerase eta (human) inhibition | 390,000 tested, 1.2% active | Potency, µM (highest dose often 114 µM), for the others: top-dose activity change, negative = inhibition, hits mostly inhibitors | Q9Y253 | AID 588591 | recombinant Pol eta, fluorescent DNA replication assay; further: potency means the concentration at half of the fitted maximal effect; on the % scale 0 is the no-effect control and ±100 the full control effect
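Fluorescent replication assay: 50 nM final substrate added after a 15 min room-temperature compound preincubation with 10 nM enzyme. Signal taken at 0 min and again at 10 min.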
PGK validate – TbPGK inhibition, hit validation. shares compounds with Pol kappa inh-1. TbPGK coupled GAPDH assay, Kinase-Glo luminescence. Potency, µM (titrated, usually from 57.5 µM), for the others: at the highest dose activity change, negative = inhibition, actives largely listed as inhibitors. 500 tested, 79% active; further: potency means the concentration at half of the fitted maximal effect; on the % scale 0 is the no-effect control and ±100 the full control effect; nearly all actives have a fitted effect of over 65% in size
Pol iota confirm – Inhibitors of human DNA polymerase iota, confirmation | Potency, µM, actives largely listed as inhibitors | 1,500 tested, 77% active | shares compounds with Pol kappa inh-1 | AID 720496 | Pol iota primer extension, TAMRA/BHQ fluorescence; further: potency means the concentration at half of the fitted maximal effect
Pol kappa inh-2 – confirmation of human DNA polymerase kappa inhibitors; shares compounds with Pol eta inh-1; purified Pol-kappa, fluorescent strand-displacement substrate; Potency, µM, most hits filed as inhibitors; 920 tested, 76% active; further: potency means the concentration at half of the fitted maximal effect
Pol eta inh-2 – Pol eta (human) inhibition, cherry-pick confirmation; shares compounds with Pol eta inh-1; Pol eta primer extension, TAMRA/BHQ fluorescence, 10 min; 2,600 tested, 64% active; Potency, µM, most hits filed as inhibitors; further: potency means the concentration at half of the fitted maximal effect
Active calls of the source: *; [ ] = dose if it differs, or a comment. Unless noted, the call rests on the fitted dose curve; in most records, active means well fitted curve in the direction sought with a large enough effect; inconclusive means small, poorly fitted or top-dose-only effect, or another doubt; inactive means no such curve, though single readings can be large; an effect the other way counts as inactive or inconclusive.

How did O=C(O)c1ccc(-n2cccc2/C=C2\SC(=O)N(Cc3ccc(Br)cc3)C2=O)cc1 do in these assays?
Pol iota confirm: 75*; Pol eta inh-2: 76*

How did CC1(C(=O)NS(=O)(=O)c2cccc(Cl)c2)CCN1C(=O)Cc1cc(F)ccc1F (stereo unspecified) do in these assays?
WRN helicase inh: 6%; PI5P4K alpha inh: 0

What do the screens show for `Cc1ccc(C(=O)Nc2nnc(CC(=O)N/N=C/c3ccc(O)c(O)c3)s2)cc1`?
Pol kappa inh-1: inconclusive; WRN helicase inh: 20µM*; Pol iota inh: inconclusive; POLB inh: 3.5µM*; PI5P4K alpha inh: -58*; Pol eta inh-1: 3.5µM*; PGK validate: 4.1µM*; Pol iota confirm: 9.5*; Pol eta inh-2: 17*

How did CC1Cc2ccccc2N1S(=O)(=O)c1nnc(NC(=O)c2ccccc2Br)s1 (stereo unspecified) do in these assays?
Pol kappa inh-1: 5%; Pol iota inh: 34%; POLB inh: -13%; Pol eta inh-1: inconclusive; Pol eta inh-2: inconclusive

What do the screens show for `C/C=C/C=C\C(=O)Nc1cccc(C2=NOC3(C2)C[C@@H](C(N)=O)N(C(=O)/C(C)=C/C)C3)c1` (stereo partly specified)?
Pol kappa inh-1: 50µM*; WRN helicase inh: inconclusive; Pol iota inh: 16µM*; POLB inh: -1%; PI5P4K alpha inh: -11; Pol eta inh-1: 18µM*; Pol iota confirm: 11*; Pol eta inh-2: 17*

What do the screens show for `COc1cc(-c2noc(C)c2/C=C/c2ccc(C(=O)O)cc2)cc(OC)c1OC`?
Pol kappa inh-1: 71µM*; WRN helicase inh: inconclusive; Pol iota inh: inconclusive; POLB inh: 14µM*; PI5P4K alpha inh: -3; Pol eta inh-1: 13µM*; Pol iota confirm: 42*; Pol eta inh-2: 27*

How did Nc1ccc(S(=O)(=O)Nc2nccs2)cc1N=Nc1ccccc1[N+](=O)[O-] do in these assays?
Pol kappa inh-1: 28µM*; WRN helicase inh: 25µM*; Pol iota inh: 7.1µM*; PI5P4K alpha inh: -103*; Pol eta inh-1: 3.2µM*; Pol iota confirm: 75*; Pol kappa inh-2: inconclusive; Pol eta inh-2: 19*

Results for Cc1ccc(Nc2nc(N)nc(N)c2N=O)cc1C ?
WRN helicase inh: -2%; PI5P4K alpha inh: -5

How did NC(=O)Cc1ccc(C(=O)CSc2nnc(-c3ccncc3)n2C2CC2)s1 do in these assays?
Pol kappa inh-1: 79µM*; WRN helicase inh: inconclusive; Pol iota inh: 14µM*; PI5P4K alpha inh: -78*; Pol eta inh-1: 13µM*; Pol iota confirm: inconclusive; Pol eta inh-2: 76*

What do the screens show for `Cc1cc(C=O)c(C)n1-c1ccc(Cl)c(C(=O)O)c1`?
Pol kappa inh-1: 22µM*; WRN helicase inh: inconclusive; Pol iota inh: 5.6µM*; POLB inh: 3.2µM*; PI5P4K alpha inh: -54*; Pol eta inh-1: 3.2µM*; PGK validate: 12µM*; Pol iota confirm: 11*; Pol eta inh-2: 6*

What do the screens show for `NS(=O)(=O)c1ccc(NC(=S)NC(=O)/C=C/c2cccs2)cc1`?
Pol kappa inh-1: -10%; WRN helicase inh: -12%; Pol iota inh: 122%; POLB inh: 5%; PI5P4K alpha inh: 6; Pol eta inh-1: -22%

What do the screens show for `Cc1nnc(N/N=C/c2cc(C)n(-c3ccc(F)cc3)c2C)n1N`?
Pol kappa inh-1: -27%; WRN helicase inh: 0%[11.6 µM]; Pol iota inh: inconclusive; POLB inh: -1%; PI5P4K alpha inh: -3; Pol eta inh-1: -5%

How did Cc1ccc(Nc2nc(N3CCN(C)CC3)nc(N)c2[N+](=O)[O-])cc1C do in these assays?
POLB inh: 15%

How did Cc1ccc[n+](-c2nc([O-])sc2C=O)c1 do in these assays?
Pol kappa inh-1: inconclusive; WRN helicase inh: -17%[11.6 µM]; Pol iota inh: inconclusive; POLB inh: inconclusive; PI5P4K alpha inh: inconclusive; Pol eta inh-1: 22µM*; Pol iota confirm: inconclusive; Pol eta inh-2: inconclusive

What do the screens show for `CCOC(=O)c1cccc(NC(=O)c2ccc3nc(Cc4ccccc4)oc3c2)c1`?
Pol kappa inh-1: -5%[60.1 µM]; Pol iota inh: 17%; POLB inh: 12%; Pol eta inh-1: -18%

How did N#CC(C#N)=Cc1cccn1-c1ccc(C(=O)O)cc1 do in these assays?
Pol kappa inh-1: 40µM*; WRN helicase inh: 56µM*; Pol iota inh: 18µM*; POLB inh: 5µM*; PI5P4K alpha inh: inconclusive; Pol eta inh-1: 10µM*; Pol iota confirm: 19*; Pol kappa inh-2: 17*; Pol eta inh-2: 27*

How did Cn1c(N)c(C(=O)COC(=O)c2cc(-c3ccco3)nc3ccccc23)c(=O)n(C)c1=O do in these assays?
Pol kappa inh-1: inconclusive; WRN helicase inh: 28µM*; Pol iota inh: 7.1µM*; POLB inh: 16µM*; PI5P4K alpha inh: -77*; Pol eta inh-1: 7.9µM*; Pol iota confirm: 24*; Pol eta inh-2: 19*

Results for Fc1ccccc1COc1ccc2ccccc2c1CNc1nn[nH]n1 ?
Pol kappa inh-1: 2%; WRN helicase inh: 0%; Pol iota inh: 19%; POLB inh: 40%; PI5P4K alpha inh: 2; Pol eta inh-1: -14%

Results for Cc1cc(=O)oc2c3c(ccc12)OC/C3=N/N ?
Pol kappa inh-1: -17%; WRN helicase inh: -14%[11.6 µM]; Pol iota inh: inconclusive; POLB inh: 30%; PI5P4K alpha inh: -12; Pol eta inh-1: inconclusive; Pol iota confirm: 42*; Pol kappa inh-2: 34*; Pol eta inh-2: 30*
